Assays:
Assay in all cases: DAPPL (digital affinity profiling via proximity ligation, sequencing); 10 mM Tris-HCl pH 7.5, 50 mM NaCl, 1 mM DTT, 4% glycerol, room temperature, 30 min; GST-TFs on glutathione beads, 16-mer random dsDNA library, 0.1% formaldehyde crosslink after washing; high values mean tight binding
FLI1 = molecular target: T1, FLI1 (Homo sapiens, UniProt Q01543 1-452); settings: protein: recombinant; tags: N-terminal GST; dsDNA, one strand shown
T1 sequence: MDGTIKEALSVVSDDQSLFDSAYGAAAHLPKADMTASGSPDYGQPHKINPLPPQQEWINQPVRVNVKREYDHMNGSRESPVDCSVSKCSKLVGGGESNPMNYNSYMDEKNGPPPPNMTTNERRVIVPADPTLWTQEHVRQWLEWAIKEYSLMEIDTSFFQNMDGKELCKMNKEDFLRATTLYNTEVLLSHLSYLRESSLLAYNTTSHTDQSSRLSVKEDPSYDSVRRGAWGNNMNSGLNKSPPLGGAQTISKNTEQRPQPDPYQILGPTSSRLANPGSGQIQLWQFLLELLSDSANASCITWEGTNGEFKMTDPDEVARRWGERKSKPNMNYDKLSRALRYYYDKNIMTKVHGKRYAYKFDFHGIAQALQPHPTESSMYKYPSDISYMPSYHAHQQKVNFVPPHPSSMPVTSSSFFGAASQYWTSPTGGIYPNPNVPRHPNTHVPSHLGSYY
In short: (§1)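 Pools were built from human transcription factors expressed in yeast as GST fusions, captured on glutathione beads and DNA-barcoded, along with a tag-only sample. Incubation with 200 nmole of a 16-mer random double-stranded DNA library lasted 30 min at room temperature in Tris/NaCl/DTT/glycerol buffer, and was followed by washing, 0.1% formaldehyde crosslinking, proximity ligation, PCR amplification and Illumina NextSeq500 sequencing. Binding signal is the quotient of each hexamer's read frequency for a factor and its frequency for the tag-only sample.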

ELK1 = molecular target: T2, ELK1 (Homo sapiens, UniProt P19419 1-428); settings: protein: recombinant; tags: N-terminal GST; dsDNA, one strand shown
T2 sequence: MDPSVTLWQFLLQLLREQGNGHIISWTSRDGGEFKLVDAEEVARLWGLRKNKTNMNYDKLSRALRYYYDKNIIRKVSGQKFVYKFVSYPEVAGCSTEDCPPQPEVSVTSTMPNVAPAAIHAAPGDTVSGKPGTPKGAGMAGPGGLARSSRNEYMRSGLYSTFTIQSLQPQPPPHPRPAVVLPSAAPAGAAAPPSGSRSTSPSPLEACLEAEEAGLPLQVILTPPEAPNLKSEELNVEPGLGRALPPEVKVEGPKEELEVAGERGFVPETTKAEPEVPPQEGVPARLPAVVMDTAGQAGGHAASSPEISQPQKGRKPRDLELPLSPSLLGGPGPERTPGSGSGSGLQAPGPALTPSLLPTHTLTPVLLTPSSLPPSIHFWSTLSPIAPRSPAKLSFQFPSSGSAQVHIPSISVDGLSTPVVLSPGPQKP
In short: as §1

GABPA = molecular target: T3, GABPA (Homo sapiens, UniProt Q06546 1-454); settings: protein: recombinant; tags: N-terminal GST; dsDNA, one strand shown
T3 sequence: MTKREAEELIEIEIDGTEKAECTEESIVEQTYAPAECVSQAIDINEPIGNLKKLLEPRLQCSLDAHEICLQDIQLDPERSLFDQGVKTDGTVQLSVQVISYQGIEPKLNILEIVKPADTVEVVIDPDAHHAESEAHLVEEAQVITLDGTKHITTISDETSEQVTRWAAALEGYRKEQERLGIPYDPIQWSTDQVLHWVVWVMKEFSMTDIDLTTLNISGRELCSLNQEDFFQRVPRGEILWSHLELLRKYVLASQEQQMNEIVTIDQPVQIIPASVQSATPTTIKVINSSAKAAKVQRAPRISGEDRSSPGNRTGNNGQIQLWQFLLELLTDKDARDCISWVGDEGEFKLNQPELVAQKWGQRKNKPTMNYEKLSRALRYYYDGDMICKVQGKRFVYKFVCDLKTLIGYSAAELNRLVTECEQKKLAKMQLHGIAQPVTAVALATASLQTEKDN
In short: as §1

ERG = molecular target: T4, ERG (Homo sapiens, UniProt P11308 1-479); settings: protein: recombinant; tags: N-terminal GST; dsDNA, one strand shown
T4 sequence: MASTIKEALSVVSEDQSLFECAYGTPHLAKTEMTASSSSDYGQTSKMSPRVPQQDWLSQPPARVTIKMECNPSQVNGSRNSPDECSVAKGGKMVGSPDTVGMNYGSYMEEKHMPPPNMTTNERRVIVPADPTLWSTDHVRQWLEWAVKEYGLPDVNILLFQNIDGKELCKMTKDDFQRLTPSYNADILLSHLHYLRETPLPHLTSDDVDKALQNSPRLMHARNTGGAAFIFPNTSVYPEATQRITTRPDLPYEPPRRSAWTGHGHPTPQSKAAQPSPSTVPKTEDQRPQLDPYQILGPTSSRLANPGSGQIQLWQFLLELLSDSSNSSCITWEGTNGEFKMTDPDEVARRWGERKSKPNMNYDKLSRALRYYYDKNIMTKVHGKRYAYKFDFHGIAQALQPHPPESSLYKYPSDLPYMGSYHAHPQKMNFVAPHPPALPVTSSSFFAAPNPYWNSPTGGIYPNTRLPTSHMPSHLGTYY
In short: as §1

ELF1 = ELF1 (Homo sapiens, UniProt P32519 1-619); settings: protein: recombinant; tags: N-terminal GST; dsDNA, one strand shown
Chain of ELF1 (P32519 whole entry): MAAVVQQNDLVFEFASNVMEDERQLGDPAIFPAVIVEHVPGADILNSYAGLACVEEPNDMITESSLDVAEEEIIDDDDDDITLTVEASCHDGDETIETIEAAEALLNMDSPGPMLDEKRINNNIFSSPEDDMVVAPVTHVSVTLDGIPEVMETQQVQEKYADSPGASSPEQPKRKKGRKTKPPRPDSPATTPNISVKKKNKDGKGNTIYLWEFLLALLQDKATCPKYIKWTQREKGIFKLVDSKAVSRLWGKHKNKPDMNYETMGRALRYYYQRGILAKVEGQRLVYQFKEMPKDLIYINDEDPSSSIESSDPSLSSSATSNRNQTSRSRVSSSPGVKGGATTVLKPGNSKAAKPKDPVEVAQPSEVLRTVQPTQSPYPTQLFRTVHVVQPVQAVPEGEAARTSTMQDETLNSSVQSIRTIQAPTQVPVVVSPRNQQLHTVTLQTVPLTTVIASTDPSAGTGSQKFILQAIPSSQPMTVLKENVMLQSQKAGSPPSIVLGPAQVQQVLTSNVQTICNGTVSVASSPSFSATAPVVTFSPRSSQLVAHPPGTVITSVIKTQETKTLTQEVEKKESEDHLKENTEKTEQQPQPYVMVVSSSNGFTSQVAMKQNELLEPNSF
In short: as §1

EHF = molecular target: T5, EHF (Homo sapiens, UniProt Q9NZC4 1-300); settings: protein: recombinant; tags: N-terminal GST; dsDNA, one strand shown
T5 sequence: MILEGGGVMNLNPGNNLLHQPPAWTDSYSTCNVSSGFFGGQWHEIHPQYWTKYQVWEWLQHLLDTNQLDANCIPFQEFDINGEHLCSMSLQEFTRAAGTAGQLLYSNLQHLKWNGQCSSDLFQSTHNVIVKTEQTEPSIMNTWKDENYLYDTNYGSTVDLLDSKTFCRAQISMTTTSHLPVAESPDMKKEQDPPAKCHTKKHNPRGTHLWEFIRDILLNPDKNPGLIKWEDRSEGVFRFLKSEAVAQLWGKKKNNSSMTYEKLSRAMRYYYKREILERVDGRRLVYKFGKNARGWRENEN
In short: as §1

SPI1 = SPI1 (Homo sapiens, UniProt P17947 1-270); settings: protein: recombinant; tags: N-terminal GST; dsDNA, one strand shown
In short: as §1

ELK3 = molecular target: T6, ELK3 (Homo sapiens, UniProt P41970 1-407); settings: protein: recombinant; tags: N-terminal GST; dsDNA, one strand shown
T6 sequence: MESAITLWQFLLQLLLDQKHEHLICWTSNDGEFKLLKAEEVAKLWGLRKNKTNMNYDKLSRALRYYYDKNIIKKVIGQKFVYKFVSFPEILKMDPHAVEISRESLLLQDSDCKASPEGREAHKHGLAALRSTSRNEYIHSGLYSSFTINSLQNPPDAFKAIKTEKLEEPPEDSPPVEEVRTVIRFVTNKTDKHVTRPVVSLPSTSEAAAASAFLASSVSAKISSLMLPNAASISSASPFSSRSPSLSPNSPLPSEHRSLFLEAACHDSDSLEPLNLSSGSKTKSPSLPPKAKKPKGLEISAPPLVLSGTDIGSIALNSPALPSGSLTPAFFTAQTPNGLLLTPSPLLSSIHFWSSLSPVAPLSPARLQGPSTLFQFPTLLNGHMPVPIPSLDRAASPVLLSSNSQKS
In short: as §1

FEV = molecular target: T7, FEV (Homo sapiens, UniProt Q99581 1-238); settings: protein: recombinant; tags: N-terminal GST; dsDNA, one strand shown
T7 sequence: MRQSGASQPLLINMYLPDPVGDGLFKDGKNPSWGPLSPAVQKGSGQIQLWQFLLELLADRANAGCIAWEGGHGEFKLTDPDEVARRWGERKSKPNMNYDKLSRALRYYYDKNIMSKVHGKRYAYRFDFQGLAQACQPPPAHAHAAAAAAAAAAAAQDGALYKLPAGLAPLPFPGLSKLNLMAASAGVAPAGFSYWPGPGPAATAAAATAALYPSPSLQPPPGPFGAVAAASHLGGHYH
In short: as §1

ETV5 = ETV5 (Homo sapiens, UniProt P41161 1-510); settings: protein: recombinant; tags: N-terminal GST; dsDNA, one strand shown
Chain of ETV5 (P41161 whole entry): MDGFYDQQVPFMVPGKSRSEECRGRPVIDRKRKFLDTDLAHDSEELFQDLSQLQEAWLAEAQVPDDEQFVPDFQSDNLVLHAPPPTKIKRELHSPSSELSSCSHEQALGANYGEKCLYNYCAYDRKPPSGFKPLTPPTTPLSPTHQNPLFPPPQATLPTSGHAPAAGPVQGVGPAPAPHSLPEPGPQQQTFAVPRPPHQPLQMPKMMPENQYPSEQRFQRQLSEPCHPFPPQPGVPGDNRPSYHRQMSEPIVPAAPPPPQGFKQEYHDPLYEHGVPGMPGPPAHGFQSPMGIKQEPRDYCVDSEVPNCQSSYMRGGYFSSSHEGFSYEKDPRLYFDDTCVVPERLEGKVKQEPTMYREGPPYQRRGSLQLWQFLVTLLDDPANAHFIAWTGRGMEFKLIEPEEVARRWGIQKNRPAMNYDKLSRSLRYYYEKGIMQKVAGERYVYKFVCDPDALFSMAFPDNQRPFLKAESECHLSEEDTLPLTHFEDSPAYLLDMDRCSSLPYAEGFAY
In short: as §1

HSF1 = HSF1 (Homo sapiens, UniProt Q00613 1-529); settings: protein: recombinant; tags: N-terminal GST; chain copies: 3; dsDNA, one strand shown
Chain of HSF1 (Q00613 whole entry): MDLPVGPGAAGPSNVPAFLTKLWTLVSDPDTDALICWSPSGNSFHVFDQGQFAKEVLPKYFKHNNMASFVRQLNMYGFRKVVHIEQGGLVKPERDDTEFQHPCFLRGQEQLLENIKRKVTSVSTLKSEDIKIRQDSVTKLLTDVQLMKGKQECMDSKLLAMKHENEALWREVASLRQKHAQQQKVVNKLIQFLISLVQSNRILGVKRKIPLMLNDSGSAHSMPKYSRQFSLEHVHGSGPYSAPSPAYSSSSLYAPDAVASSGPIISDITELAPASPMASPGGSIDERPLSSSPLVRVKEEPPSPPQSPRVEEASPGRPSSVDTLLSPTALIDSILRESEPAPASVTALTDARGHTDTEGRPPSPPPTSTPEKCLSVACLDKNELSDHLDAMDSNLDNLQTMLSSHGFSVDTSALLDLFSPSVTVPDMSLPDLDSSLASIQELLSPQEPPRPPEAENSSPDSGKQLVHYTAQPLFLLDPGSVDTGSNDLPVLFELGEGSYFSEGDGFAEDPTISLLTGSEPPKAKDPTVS
In short: as §1

SPIC = molecular target: T8, SPIC (Homo sapiens, UniProt Q8N5J4 1-248); settings: protein: recombinant; tags: N-terminal GST; dsDNA, one strand shown
T8 sequence: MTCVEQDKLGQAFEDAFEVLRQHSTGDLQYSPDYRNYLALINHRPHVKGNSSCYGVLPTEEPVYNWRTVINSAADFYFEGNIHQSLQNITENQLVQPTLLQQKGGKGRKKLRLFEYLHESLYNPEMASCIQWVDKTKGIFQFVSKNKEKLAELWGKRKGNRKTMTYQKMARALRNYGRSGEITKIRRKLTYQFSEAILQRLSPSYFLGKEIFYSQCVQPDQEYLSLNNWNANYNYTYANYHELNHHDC
In short: as §1

ELF4 = ELF4 (Homo sapiens, UniProt Q99607 1-663); settings: protein: recombinant; tags: N-terminal GST; dsDNA, one strand shown
Chain of ELF4 (Q99607 whole entry): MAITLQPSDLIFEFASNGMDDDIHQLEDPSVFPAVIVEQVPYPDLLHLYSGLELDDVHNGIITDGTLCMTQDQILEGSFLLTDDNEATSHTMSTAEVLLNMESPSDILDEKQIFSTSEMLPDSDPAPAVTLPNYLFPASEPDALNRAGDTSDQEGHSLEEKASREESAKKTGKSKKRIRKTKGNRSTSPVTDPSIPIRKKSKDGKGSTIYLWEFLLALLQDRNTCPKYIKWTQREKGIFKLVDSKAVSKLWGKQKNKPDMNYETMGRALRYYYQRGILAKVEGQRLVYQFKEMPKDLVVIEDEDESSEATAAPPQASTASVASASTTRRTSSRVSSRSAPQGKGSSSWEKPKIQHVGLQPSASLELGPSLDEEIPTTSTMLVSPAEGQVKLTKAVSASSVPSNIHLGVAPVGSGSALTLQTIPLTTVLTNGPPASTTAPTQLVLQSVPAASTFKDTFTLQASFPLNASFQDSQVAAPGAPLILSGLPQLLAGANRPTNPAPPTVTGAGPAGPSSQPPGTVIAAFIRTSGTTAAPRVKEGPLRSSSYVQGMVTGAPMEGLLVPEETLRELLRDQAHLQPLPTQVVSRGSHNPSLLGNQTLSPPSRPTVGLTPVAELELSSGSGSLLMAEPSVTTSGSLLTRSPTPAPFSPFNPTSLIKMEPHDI
In short: as §1

ELK4 = molecular target: T9, ELK4 (Homo sapiens, UniProt P28324-2 1-405); settings: protein: recombinant; tags: N-terminal GST; dsDNA, one strand shown
T9 sequence: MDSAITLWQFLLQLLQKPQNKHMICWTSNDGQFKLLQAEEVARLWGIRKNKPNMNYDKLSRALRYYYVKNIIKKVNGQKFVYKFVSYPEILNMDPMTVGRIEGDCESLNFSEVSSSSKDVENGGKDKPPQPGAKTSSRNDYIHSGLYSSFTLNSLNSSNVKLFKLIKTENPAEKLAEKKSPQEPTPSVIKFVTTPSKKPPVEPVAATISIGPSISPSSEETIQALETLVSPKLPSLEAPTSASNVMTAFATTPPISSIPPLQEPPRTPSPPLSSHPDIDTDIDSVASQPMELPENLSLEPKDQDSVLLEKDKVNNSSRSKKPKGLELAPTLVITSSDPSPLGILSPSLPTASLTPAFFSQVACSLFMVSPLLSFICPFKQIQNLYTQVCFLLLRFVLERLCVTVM
In short: as §1

ETV2 = molecular target: T10, ETV2 (Homo sapiens, UniProt O00321 1-342); settings: protein: recombinant; tags: N-terminal GST; dsDNA, one strand shown
T10 sequence: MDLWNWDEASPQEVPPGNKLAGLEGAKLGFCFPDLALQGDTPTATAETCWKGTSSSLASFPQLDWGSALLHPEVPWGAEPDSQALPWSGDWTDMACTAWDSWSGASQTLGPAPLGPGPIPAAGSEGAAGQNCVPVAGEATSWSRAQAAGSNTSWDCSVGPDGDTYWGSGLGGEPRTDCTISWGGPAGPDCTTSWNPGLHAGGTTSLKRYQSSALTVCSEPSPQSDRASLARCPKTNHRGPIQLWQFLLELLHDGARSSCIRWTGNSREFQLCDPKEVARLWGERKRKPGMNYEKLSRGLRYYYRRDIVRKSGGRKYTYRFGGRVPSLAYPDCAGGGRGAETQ
In short: as §1

ELF3 = molecular target: T11, ELF3 (Homo sapiens, UniProt P78545 1-371); settings: protein: recombinant; tags: N-terminal GST; dsDNA, one strand shown
T11 sequence: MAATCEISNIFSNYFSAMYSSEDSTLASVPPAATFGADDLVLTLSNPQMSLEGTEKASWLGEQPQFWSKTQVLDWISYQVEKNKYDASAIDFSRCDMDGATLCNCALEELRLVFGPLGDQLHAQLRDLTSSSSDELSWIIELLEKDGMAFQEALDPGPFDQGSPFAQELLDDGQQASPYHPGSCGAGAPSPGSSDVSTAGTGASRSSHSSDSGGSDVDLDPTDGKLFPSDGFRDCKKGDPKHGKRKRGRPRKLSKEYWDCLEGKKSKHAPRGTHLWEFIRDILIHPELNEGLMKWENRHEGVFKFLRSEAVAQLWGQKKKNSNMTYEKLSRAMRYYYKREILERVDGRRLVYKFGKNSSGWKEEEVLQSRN
In short: as §1

CRX = CRX (Homo sapiens, UniProt O43186 1-299); settings: protein: recombinant; tags: N-terminal GST; dsDNA, one strand shown
Chain of CRX (O43186 whole entry): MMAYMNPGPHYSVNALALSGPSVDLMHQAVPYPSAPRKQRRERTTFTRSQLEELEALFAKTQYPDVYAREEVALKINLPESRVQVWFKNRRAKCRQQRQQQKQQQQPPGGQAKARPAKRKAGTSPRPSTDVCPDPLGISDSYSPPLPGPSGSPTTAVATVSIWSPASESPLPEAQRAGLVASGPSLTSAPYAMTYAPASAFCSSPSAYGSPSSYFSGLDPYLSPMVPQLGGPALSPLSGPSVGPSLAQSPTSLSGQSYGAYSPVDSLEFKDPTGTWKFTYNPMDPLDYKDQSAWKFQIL
In short: as §1

ETV1 = ETV1 (Homo sapiens, UniProt P50549 1-477); settings: protein: recombinant; tags: N-terminal GST; dsDNA, one strand shown
Chain of ETV1 (P50549 whole entry): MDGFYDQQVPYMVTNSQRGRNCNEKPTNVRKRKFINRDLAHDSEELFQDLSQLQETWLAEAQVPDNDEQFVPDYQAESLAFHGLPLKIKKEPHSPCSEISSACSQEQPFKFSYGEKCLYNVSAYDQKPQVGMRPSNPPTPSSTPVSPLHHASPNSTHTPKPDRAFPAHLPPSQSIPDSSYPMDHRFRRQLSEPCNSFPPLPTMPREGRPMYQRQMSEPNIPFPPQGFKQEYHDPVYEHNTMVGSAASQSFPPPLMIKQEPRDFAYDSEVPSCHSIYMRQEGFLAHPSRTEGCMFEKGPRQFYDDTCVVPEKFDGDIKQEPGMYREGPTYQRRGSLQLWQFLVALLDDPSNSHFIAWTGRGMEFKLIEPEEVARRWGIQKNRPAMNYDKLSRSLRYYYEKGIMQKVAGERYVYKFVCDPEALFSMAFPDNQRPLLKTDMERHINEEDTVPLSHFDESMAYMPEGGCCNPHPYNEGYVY
In short: as §1

TACTGA
binding signal (FLI1): 1.03 fold enrichment (6-mer frequency, TF over GST control)
binding signal (ELK1): 1.08 fold enrichment (6-mer frequency, TF over GST control)
binding signal (GABPA): 1.06 fold enrichment (6-mer frequency, TF over GST control)
binding signal (ERG): 1.03 fold enrichment (6-mer frequency, TF over GST control)
binding signal (ELF1): 1.13 fold enrichment (6-mer frequency, TF over GST control)
binding signal (EHF): 1.13 fold enrichment (6-mer frequency, TF over GST control)
binding signal (SPI1): 1.02 fold enrichment (6-mer frequency, TF over GST control)
binding signal (ELK3): 1.09 fold enrichment (6-mer frequency, TF over GST control)
binding signal (FEV): 1.03 fold enrichment (6-mer frequency, TF over GST control)
binding signal (ETV5): 1.13 fold enrichment (6-mer frequency, TF over GST control)
binding signal (HSF1): 1.07 fold enrichment (6-mer frequency, TF over GST control)
binding signal (SPIC): 1.03 fold enrichment (6-mer frequency, TF over GST control)
binding signal (ELF4): 1.11 fold enrichment (6-mer frequency, TF over GST control)
binding signal (ELK4): 1.32 fold enrichment (6-mer frequency, TF over GST control)
binding signal (ETV2): 1.12 fold enrichment (6-mer frequency, TF over GST control)
binding signal (ELF3): 1.2 fold enrichment (6-mer frequency, TF over GST control)
binding signal (CRX): 1.2 fold enrichment (6-mer frequency, TF over GST control)
binding signal (ETV1): 1.02 fold enrichment (6-mer frequency, TF over GST control)

From paper PMC7862700, “An all-to-all approach to the identification of sequence-specific readers for epigenetic DNA modifications on cytosine”
